Screening results from PubChem.
Hits are enriched below; roughly 11% of the tested compounds scored in any of these assays.
HPGD block: inhibitors of human 15-hydroxyprostaglandin dehydrogenase (HPGD) | P15428 | purified HPGD, NADH fluorescence kinetic, PGE2 substrate | Potency, µM, most hits filed as inhibitors | actives 4.3% (n = 150,000) | AID 894
Target sequence (P15428 whole entry, looked up): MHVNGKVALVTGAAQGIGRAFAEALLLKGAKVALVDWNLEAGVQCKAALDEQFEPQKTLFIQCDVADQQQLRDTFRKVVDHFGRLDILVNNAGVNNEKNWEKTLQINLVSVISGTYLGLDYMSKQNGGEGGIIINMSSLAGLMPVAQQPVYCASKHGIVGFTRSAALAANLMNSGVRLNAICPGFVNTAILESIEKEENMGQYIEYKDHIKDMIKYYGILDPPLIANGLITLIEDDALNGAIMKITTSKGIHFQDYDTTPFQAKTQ
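NADH formation kinetics: reaction with 30 uM PGE2 and 1 mM NAD+ (final), 20 nM enzyme, Tris-HCl pH 8 with Tween 20, after 15 min compound preincubation at room temperature. Fluorescence change, last versus first of five reads.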
IMPase Li cell: IMPase inhibition in cells with lithium potentiation; CHO-M1 cells, IP1 TR-FRET (IP-One), carbachol + lithium; Potency, µM (series often up to 59.4 µM), most hits filed as inhibitors; actives 0.35% (n = 210,000); AID 1457; active means well fitted inhibition curve with a large enough effect; inconclusive means small, poorly fitted or top-dose-only effect; inactive means no such curve, though single readings can be large or run the other way;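 further: IP1 builds up when IMPase is blocked and the TR-FRET signal falls; nearly all actives have a fitted effect of over 50% in size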
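Steps: plate 2000 CHO-M1 cells per well and culture 16–30 h; add compound and lithium; incubate 30 min, 37C; add d2-IP1 tracer and Eu cryptate anti-IP1 antibody in lysis buffer; read after 10 min at room temperature.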
PNC inhibitor: perinucleolar compartment assembly inhibition; actives 3.1% (n = 140,000); activity change (PNC), negative = inhibition, % at 10 µM; PC3M PTB-GFP, PNC prevalence imaging, 16 h; hits give low values;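 active means readout at or below -70, meaning at least 70% loss of cells showing the perinucleolar compartment, a nuclear body marking cancer cells; inconclusive means readout between -30 and a set limit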
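Compounds are pinned in duplicate onto adhered PC3M cells stably expressing GFP-tagged PTB and incubated 16 h at 37 C. Cells are then fixed, nuclei stained with Hoechst, and PNC-positive cells counted.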
ALDH1A1 inh: ALDH1A1 (human) enzyme inhibition; P00352; actives 7.3% (n = 220,000); Purified ALDH1A1, NADH fluorescence, propionaldehyde substrate; Potency, µM (highest dose often 75.3 µM), usual class: inhibitors; AID 1030
IMPase inh: membrane-permeable compound that blocks inositol monophosphatase | P97697 | CHO-M1 cells, IP1 accumulation, HTRF TR-FRET ratio | AID 901 | 120,000 tested, under 10 active | inhibition (IP1 accumulation), % at 46.1 µM; active means well fitted curve in the direction sought with a large enough effect in the signal ratio, not every such curve was filed as active; inconclusive means small, poorly fitted or top-dose-only effect, or a change in a side signal; inactive means no such curve, though single readings can be large or run the other way; the % refers to the signal ratio;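 further: cells stimulated with carbachol in lithium chloride buffer; higher means more IMPase inhibition seen as more IP1 and lower FRET ratio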
Target sequence (P97697 whole entry, looked up): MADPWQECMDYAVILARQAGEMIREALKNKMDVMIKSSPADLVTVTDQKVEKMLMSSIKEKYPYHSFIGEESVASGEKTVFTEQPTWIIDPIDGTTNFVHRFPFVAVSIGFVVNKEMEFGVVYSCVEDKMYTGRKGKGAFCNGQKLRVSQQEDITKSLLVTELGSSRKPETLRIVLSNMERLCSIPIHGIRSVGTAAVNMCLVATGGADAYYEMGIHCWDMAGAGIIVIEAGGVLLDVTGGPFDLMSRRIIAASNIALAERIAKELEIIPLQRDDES
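Cellular IMPase inhibition is scored as a rise in cytosolic IP1, detected by competitive TR-FRET between d2-labelled IP1 and a europium anti-IP1 antibody. M1-expressing CHO cells were stimulated with carbachol for 30 min at 37C, with lithium (50 mM LiCl) present in the buffer.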
Hits are given with their value; [ ] = another dose, or the depositor's remark. Unless noted, the call rests on the fitted dose curve; in most records, active means well fitted inhibition curve with a large enough effect (not every such curve was filed as active); inconclusive means small, poorly fitted or top-dose-only effect, or another doubt; inactive means no such curve, though single readings can be large or run the other way.

What do the screens show for `CNCCc1c[nH]c2ccc(O)cc12`?
HPGD block: inactive; IMPase Li cell: inactive; ALDH1A1 inh: inactive; IMPase inh: inactive

What do the screens show for `O=C(CN1CCCCC1)c1cccc(Br)c1`?
HPGD block: inactive; IMPase Li cell: inactive; PNC inhibitor: inactive; ALDH1A1 inh: 1.41µM; IMPase inh: inactive

Results for C[C@]12Cc3cn4c(nc3C=C1CC[C@H]1[C@@H]2CC[C@@]2(C)[C@H]1CC[C@@]2(O)C#N)nc1ccccc14 ?
IMPase inh: inactive

How did O=C(O)c1cccc2c1NC(c1cccc([N+](=O)[O-])c1)C1CC(Sc3ccccc3[N+](=O)[O-])C(Cl)C21 (configuration not stated) do in these assays?
IMPase Li cell: inactive; ALDH1A1 inh: 3.5µM

How did O=C(Cn1cc(C(=O)c2ccccc2F)c2ccccc21)NCc1ccco1 do in these assays?
HPGD block: inactive; IMPase Li cell: 8.91µM; PNC inhibitor: inactive; ALDH1A1 inh: inconclusive; IMPase inh: inactive

How did C=C(C)CN1C(=O)C(O)(CC(=O)c2ccc3c(c2)OCCO3)c2ccccc21 (configuration not stated) do in these assays?
HPGD block: inactive; IMPase Li cell: inactive; PNC inhibitor: inactive; ALDH1A1 inh: 11µM; IMPase inh: inactive

What do the screens show for `CS/C(N)=C(C#N)/C(C#N)=C(\N)SC`?
HPGD block: inconclusive; IMPase Li cell: inactive; ALDH1A1 inh: 7.1µM

What do the screens show for `C[C@]12C=CC(=O)C=C1CC[C@@H]1[C@@H]2CC[C@@]2(C)[C@H]1CC[C@]2(C)O`?
HPGD block: inactive; IMPase Li cell: inactive; ALDH1A1 inh: inactive

How did c1ccc2cc3c(cc2c1)-c1cccc2cccc-3c12 do in these assays?
HPGD block: inactive; IMPase Li cell: inactive; ALDH1A1 inh: inconclusive

Results for COC(=O)C1(O)CC2OC1(C)n1c3ccccc3c3c4c(c5c6ccccc6n2c5c31)C(=O)NC4 (configuration not stated) ?
HPGD block: inactive; IMPase Li cell: inactive; ALDH1A1 inh: inactive[13.5 µM]

Results for CC(=O)[C@@H]1CC[C@H]2[C@@H]3CC[C@@H]4CC(=O)CC[C@]4(C)[C@H]3CC[C@]12C ?
IMPase Li cell: inactive; ALDH1A1 inh: inconclusive

Results for CCN(CC)C(=O)c1ccc(NC(=O)Cn2nc(C)c3ccccc3c2=O)cc1 ?
HPGD block: 10µM; IMPase Li cell: inactive; PNC inhibitor: inconclusive; ALDH1A1 inh: inconclusive; IMPase inh: inactive

What do the screens show for `CN(C)c1ccc(N)cc1`?
HPGD block: inactive; IMPase Li cell: inactive; ALDH1A1 inh: 14µM

What do the screens show for `Cc1[nH]c2ccccc2c1/C=N/O`?
HPGD block: 13µM; IMPase Li cell: inactive; PNC inhibitor: -86; ALDH1A1 inh: inactive; IMPase inh: inactive

What do the screens show for `Nc1c(Br)cc([N+](=O)[O-])cc1[N+](=O)[O-]`?
HPGD block: inactive; IMPase Li cell: inactive; ALDH1A1 inh: 25µM

How did ClC1=C(Cl)C2(Cl)C3C(Cl)C(Cl)CC3C1(Cl)C2(Cl)Cl (configuration not stated) do in these assays?
HPGD block: inactive; IMPase Li cell: inactive; ALDH1A1 inh: inactive

What do the screens show for `O=C1NC(=O)N(Cc2ccco2)C(=O)/C1=C/c1cccn1CCOc1ccccc1Cl`?
HPGD block: 28µM; IMPase Li cell: inactive; PNC inhibitor: inactive; ALDH1A1 inh: inactive; IMPase inh: inactive

What do the screens show for `Oc1cc(Cl)c(Cl)cc1Cl`?
HPGD block: 5.62µM; IMPase Li cell: inactive; ALDH1A1 inh: inactive

How did O=P(O)(O)c1ccccc1 (tested in a mixture with another compound) do in these assays?
HPGD block: inactive; IMPase Li cell: inconclusive; ALDH1A1 inh: inactive[13.5 µM]

What do the screens show for `COc1ccc(/C=C2/C(=O)NC(=O)N(c3ccc(C)c(C)c3)C2=O)cc1CN1C(=O)c2ccccc2C1=O`?
HPGD block: 10µM; IMPase Li cell: inactive; PNC inhibitor: inactive; ALDH1A1 inh: 7.9µM; IMPase inh: inactive

What do the screens show for `Cc1cccc(C(=O)Nc2ccc(Cl)cc2C(=O)c2ccccc2)c1`?
HPGD block: inactive; IMPase Li cell: inactive; PNC inhibitor: inconclusive; ALDH1A1 inh: inactive; IMPase inh: inactive

What do the screens show for `C#CCN1C(C)=C(C(=O)CCO)[C@@H](c2cccc(-n3oo3)c2)C(C(=O)OC)=C1C`?
HPGD block: inactive; IMPase Li cell: inactive; ALDH1A1 inh: inactive; IMPase inh: inactive

How did N#CC(c1ccc(Cl)nn1)c1c(F)cccc1Cl (configuration not stated) do in these assays?
IMPase Li cell: inactive; ALDH1A1 inh: 14µM

How did O=C(c1cc(C(=O)NCc2ccccc2)c(=O)n(Cc2ccccc2)c1)c1cc(Cl)ccc1O do in these assays?
HPGD block: 16µM; IMPase Li cell: inactive; PNC inhibitor: inconclusive; ALDH1A1 inh: inconclusive

What do the screens show for `CCn1c(N)c(C(=O)NC)sc1=S`?
HPGD block: 3.5µM; IMPase Li cell: inactive; PNC inhibitor: inconclusive; ALDH1A1 inh: 2.8µM; IMPase inh: inactive

How did CC(C)[C@H](CO)Nc1nc(Nc2cccc(Cl)c2)c2ncn(C(C)C)c2n1 do in these assays?
HPGD block: inactive; IMPase Li cell: inactive; ALDH1A1 inh: inconclusive; IMPase inh: inactive

What do the screens show for `Nc1nnnn1CCO`?
HPGD block: inactive; IMPase Li cell: inactive; ALDH1A1 inh: inactive[13.5 µM]

What do the screens show for `CC12CN3CC(C)(CN(C1)C3c1cccnc1)C2=O` (configuration not stated)?
HPGD block: inactive; IMPase Li cell: inactive; PNC inhibitor: inactive; ALDH1A1 inh: inactive; IMPase inh: inactive

What do the screens show for `CCn1cc(C(=O)N2CCCCC2)c2ccccc21`?
IMPase Li cell: inactive; ALDH1A1 inh: inconclusive

How did CCn1c(=O)oc2cc(NC(=O)CCl)ccc21 do in these assays?
IMPase Li cell: inactive; ALDH1A1 inh: 1.6µM

What do the screens show for `COC(C)(C)C`?
HPGD block: inactive; IMPase Li cell: inactive; ALDH1A1 inh: 18µM

How did Nc1nc(=S)c2ncn([C@H]3O[C@@H](CO)[C@@H](O)[C@@H]3O)c2[nH]1 do in these assays?
HPGD block: inactive; IMPase Li cell: inactive; ALDH1A1 inh: inconclusive; IMPase inh: inactive

How did C[C@@H]1O[C@H](OC2[C@@H](O)[C@H](O)C(O)[C@H](O)[C@H]2O)[C@@H](N)C[C@@H]1N=C(N)C(=O)O (some centres not stated) do in these assays?
HPGD block: inactive; IMPase Li cell: inactive; ALDH1A1 inh: inactive[13.5 µM]

What do the screens show for `O=C(NC1(C(F)(F)F)Oc2ccccc2O1)N1CCC2(CC1)OCCO2`?
HPGD block: inconclusive; IMPase Li cell: inactive; PNC inhibitor: -119; ALDH1A1 inh: inconclusive; IMPase inh: inactive

How did CCN1CCN(P2(=O)C=C(c3ccccc3)OC(c3ccccc3)=C2)CC1 do in these assays?
HPGD block: inactive; IMPase Li cell: inactive; PNC inhibitor: inactive; ALDH1A1 inh: 14µM; IMPase inh: inactive

How did COc1cc(CC2(CCc3ccncc3)C(=O)NC(=O)NC2=O)cc(OC)c1OC do in these assays?
IMPase Li cell: inactive; ALDH1A1 inh: inactive
